Results: PubChem BioAssay (EPA / NIEHS)
Records with an inconclusive call do not appear. Calls of active or inactive are those of the source. The calls were made as follows, unless noted: active = hit-call score of the fitted dose curve at least 0.9, where 1 is the maximum; inactive = score below 0.9.

test system: not listed separately; assay: ATG_TGFb_CIS: Attagene CIS-FACTORIAL HepG2 Assay for human Transforming Growth Factor (TGF) (AID 2282967); details: HepG2 Attagene CIS TGFb reporter, mRNA transcription; actives raise or lower the signal
Outline: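 Bidirectional fitting relative to DMSO gave the endpoint. Underlying data: reporter mRNA from HepG2 cells carrying transiently transfected cis-regulated reporter constructs, harvested 24 h after dosing and analyzed by RT-PCR and capillary electrophoresis.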

SMILES	outcome	AC50
N#[N+]c1ccc2c(S(=O)(=O)[O-])cccc2c1O	inactive	–
COCc1c(C(C)C)nc(C(C)C)c(/C=C/[C@@H](O)C[C@@H](O)CC(=O)O)c1-c1ccc(F)cc1	inactive	–
Cc1ccc([N+](=O)[O-])cc1S(=O)(=O)O	inactive	–
CCC(CO)CO	inactive	–
O=S(=O)(O)c1cc(S(=O)(=O)O)c2ccc3c(S(=O)(=O)O)cc(S(=O)(=O)O)c4ccc1c2c43	inactive	–
NC(=O)N=NC(N)=O	inactive	–
CCCCC(CC)COC(=O)c1ccccc1 (centres undefined)	inactive	–
CCCOCCOCCOCCO	inactive	–
CC(C)c1ccc(C=O)cc1	inactive	–
O=Cc1ccc(CO)o1	inactive	–
CCN(CC#N)c1cccc(C)c1	inactive	–
CCC(C)C=O (centres undefined)	inactive	–
Nc1ccc(N)c(Cl)c1	inactive	–
CC(=O)OCC(C)OC(C)=O (centres undefined)	inactive	–
NC(=O)OCC(COC(N)=O)c1ccccc1	inactive	–
c1ccc(-c2ccccn2)nc1	inactive	–
C=CC(C)(C)C	inactive	–
CCCCCCCCCCCCCCCC(=O)OCC	inactive	–

SMILES	outcome	AC50
CCO[Si](CCCN=C=O)(OCC)OCC	inactive	–
c1cc(N(CC2CO2)CC2CO2)ccc1OCC1CO1 (centres undefined)	inactive	–
C=CCCCCCCCCC(=O)OCCCC	inactive	–
C=C(C)CCO	–	0.316 µM (active)
CCCc1ccc(OC)cc1	inactive	–
COC(=O)/C=C\C(=O)O	inactive	–
CCC(CC)C(=O)O	inactive	–
C=C(C)[C@H]1CC=C(C)CC1	inactive	–
O=C(Cl)c1cc(C(=O)Cl)cc(C(=O)Cl)c1	–	132 µM (active)
CCCCC(CC)COC(=O)c1ccccc1O (centres undefined)	inactive	–
NC(=O)NNC(N)=O	inactive	–
CCCC(=O)OCc1ccccc1	inactive	–
CCCOC(=O)CCCCC(=O)OCCC	inactive	–
SCCc1cnccn1	inactive	–
CC[C@H]1OC(=O)[C@H](C)[C@@H](O[C@H]2C[C@@](C)(OC)[C@@H](O)[C@H](C)O2)[C@H](C)[C@@H](O[C@@H]2O[C@H](C)C[C@H](N(C)C)[C@H]2O)[C@](C)(O)C[C@@H](C)C(=NOCOCCOC)[C@H](C)[C@@H](O)[C@]1(C)O	inactive	–
COC(=O)C1=C(C)NC(C)=C(C(=O)OCC(C)C)C1c1ccccc1[N+](=O)[O-] (centres undefined)	inactive	–
O=C(O)Cc1c(Cl)ccc(Cl)c1Cl	inactive	–

test system: not listed separately; assay: ATG_VDRE_CIS: Attagene CIS-FACTORIAL HepG2 Assay for human Vitamin D Receptor Element (VDRE) (AID 2282968); details: HepG2 VDRE cis-reporter transcription, actives raise or lower the signal
Outline: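 Transient MRTU transfection of HepG2, 24 h compound exposure. Readout: reporter transcripts via RT-PCR and capillary electrophoresis, fluorescence. Bidirectional fit vs DMSO.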

SMILES	outcome	AC50
N#[N+]c1ccc2c(S(=O)(=O)[O-])cccc2c1O	inactive	–
Cc1ccc([N+](=O)[O-])cc1S(=O)(=O)O	inactive	–
CCC(CO)CO	inactive	–
NC(=O)N=NC(N)=O	inactive	–
CCCCC(CC)COC(=O)c1ccccc1 (centres undefined)	inactive	–
Oc1ccc(Cl)cc1Cc1cc(Cl)ccc1O	–	7 µM (active)
CCCOCCOCCOCCO	inactive	–
Cc1ccc2c(c1)C(=O)c1ccccc1C2=O	inactive	–
CC(C)c1ccc(C=O)cc1	inactive	–
[Cl][Nd]([Cl])[Cl]	inactive	–
O=Cc1ccc(CO)o1	inactive	–
CC(=O)OCC(C)OC(C)=O (centres undefined)	inactive	–
c1ccc(-c2ccccn2)nc1	inactive	–
C=CC(C)(C)C	inactive	–
CCO[Si](CCCN=C=O)(OCC)OCC	inactive	–
c1cc(N(CC2CO2)CC2CO2)ccc1OCC1CO1 (centres undefined)	–	36.8 µM (active)
C=CCCCCCCCCC(=O)OCCCC	inactive	–
C=C(C)CCO	inactive	–
CCCc1ccc(OC)cc1	inactive	–
CCC(CC)C(=O)O	inactive	–
O=C(Cl)c1cc(C(=O)Cl)cc(C(=O)Cl)c1	–	46 µM (active)
NC(=O)NNC(N)=O	inactive	–
CCCC(=O)OCc1ccccc1	inactive	–
CCCOC(=O)CCCCC(=O)OCCC	inactive	–
CC[C@H]1OC(=O)[C@H](C)[C@@H](O[C@H]2C[C@@](C)(OC)[C@@H](O)[C@H](C)O2)[C@H](C)[C@@H](O[C@@H]2O[C@H](C)C[C@H](N(C)C)[C@H]2O)[C@](C)(O)C[C@@H](C)C(=NOCOCCOC)[C@H](C)[C@@H](O)[C@]1(C)O	inactive	–

molecular target: Nuclear receptor subfamily 1 group I member 3 (Homo sapiens) (UniProt Q14994); assay: ATG_CAR_TRANS: Attagene TRANS-FACTORIAL HepG2 Assay for human Constitutive Androstane Receptor (CAR) (AID 2282969; active = hit-call score of the fitted dose curve at least 0.9, where 1 is the maximum;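 also: activators raise reporter mRNA above DMSO so AC50 marks induction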); details: HepG2 Attagene TRANS-FACTORIAL CAR reporter
Outline: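 Transiently transfected HepG2, multiplex TRANS reporters (CAR-Gal4 chimera driving GAL4-UAS reporter). 24 h dosing. Readout: reporter transcript by RT-PCR + capillary electrophoresis, fluorescence intensity; positive direction vs DMSO.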

Chain of Nuclear receptor subfamily 1 group I member 3 (Homo sapiens) (Q14994 whole entry, looked up, the tested form may be a part): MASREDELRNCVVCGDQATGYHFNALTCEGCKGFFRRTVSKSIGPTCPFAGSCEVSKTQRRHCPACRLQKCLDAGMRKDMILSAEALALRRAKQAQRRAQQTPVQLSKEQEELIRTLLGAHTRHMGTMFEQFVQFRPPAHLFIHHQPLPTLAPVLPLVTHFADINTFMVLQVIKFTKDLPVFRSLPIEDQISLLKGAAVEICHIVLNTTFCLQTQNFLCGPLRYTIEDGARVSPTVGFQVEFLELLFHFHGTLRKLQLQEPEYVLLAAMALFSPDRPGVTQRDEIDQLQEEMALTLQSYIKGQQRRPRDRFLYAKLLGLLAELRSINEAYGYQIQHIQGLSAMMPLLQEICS

SMILES	outcome
N#[N+]c1ccc2c(S(=O)(=O)[O-])cccc2c1O	inactive
NC(=O)N=NC(N)=O	inactive
CCCCC(CC)COC(=O)c1ccccc1 (centres undefined)	inactive
Cc1ccc2c(c1)C(=O)c1ccccc1C2=O	inactive
CC(C)c1ccc(C=O)cc1	inactive
CCN(CC#N)c1cccc(C)c1	inactive
Nc1ccc(N)c(Cl)c1	inactive
CCO[Si](CCCN=C=O)(OCC)OCC	inactive
c1cc(N(CC2CO2)CC2CO2)ccc1OCC1CO1 (centres undefined)	inactive
C=CCCCCCCCCC(=O)OCCCC	inactive
C=C(C)[C@H]1CC=C(C)CC1	inactive
CCCCC(CC)COC(=O)c1ccccc1O (centres undefined)	inactive
COC(=O)C1=C(C)NC(C)=C(C(=O)OCC(C)C)C1c1ccccc1[N+](=O)[O-] (centres undefined)	inactive

molecular target: Estrogen receptor (Homo sapiens) (UniProt P03372); assay: ATG_ERa_TRANS: Attagene TRANS-FACTORIAL HepG2 Assay for human Estrogen Receptor alpha (ERa) (AID 2282970; active = hit-call score of the fitted dose curve at least 0.9, where 1 is the maximum); details: HepG2 Attagene TRANS ERa GAL4 reporter, mRNA
Outline: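 Transfected HepG2 cells carrying GAL4-UAS-driven reporter units were dosed for 24 hours. Total RNA was reverse-transcribed, reporter sequences PCR-amplified, FAM-labelled, HpaI-digested and resolved by capillary electrophoresis. Increases over DMSO control defined activity.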

Chain of Estrogen receptor (Homo sapiens) (P03372 whole entry, looked up, the tested form may be a part): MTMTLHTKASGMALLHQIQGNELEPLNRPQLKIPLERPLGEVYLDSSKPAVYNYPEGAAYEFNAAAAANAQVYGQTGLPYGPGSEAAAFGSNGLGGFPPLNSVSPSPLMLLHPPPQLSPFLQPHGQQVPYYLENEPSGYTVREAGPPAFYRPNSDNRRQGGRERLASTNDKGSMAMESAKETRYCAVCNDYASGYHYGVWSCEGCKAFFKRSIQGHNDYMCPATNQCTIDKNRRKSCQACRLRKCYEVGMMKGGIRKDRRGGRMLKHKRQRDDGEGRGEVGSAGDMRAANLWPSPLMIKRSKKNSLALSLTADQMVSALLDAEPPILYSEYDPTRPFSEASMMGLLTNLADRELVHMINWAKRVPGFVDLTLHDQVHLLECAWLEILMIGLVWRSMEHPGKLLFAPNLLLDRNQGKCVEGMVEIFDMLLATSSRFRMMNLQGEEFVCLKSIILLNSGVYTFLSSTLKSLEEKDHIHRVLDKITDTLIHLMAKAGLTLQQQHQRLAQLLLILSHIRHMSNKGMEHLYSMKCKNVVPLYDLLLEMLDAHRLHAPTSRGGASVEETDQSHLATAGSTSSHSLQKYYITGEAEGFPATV

SMILES	outcome	AC50
N#[N+]c1ccc2c(S(=O)(=O)[O-])cccc2c1O	inactive	–
Cc1ccc([N+](=O)[O-])cc1S(=O)(=O)O	inactive	–
CCC(CO)CO	inactive	–
O=S(=O)(O)c1cc(S(=O)(=O)O)c2ccc3c(S(=O)(=O)O)cc(S(=O)(=O)O)c4ccc1c2c43	inactive	–
CCCCC(CC)COC(=O)c1ccccc1 (centres undefined)	–	34.6 µM (active)
Oc1ccc(Cl)cc1Cc1cc(Cl)ccc1O	inactive	–
Cc1ccc2c(c1)C(=O)c1ccccc1C2=O	–	12.4 µM (active)
CC(C)c1ccc(C=O)cc1	inactive	–
CCN(CC#N)c1cccc(C)c1	inactive	–
CCc1c(C(=O)O)c(=O)cnn1-c1ccc(Cl)cc1	inactive	–
Nc1ccc(N)c(Cl)c1	–	25.5 µM (active)
NC(=O)OCC(COC(N)=O)c1ccccc1	inactive	–
c1ccc(-c2ccccn2)nc1	inactive	–
CC(C)(Oc1ccc(C2CC2(Cl)Cl)cc1)C(=O)O (centres undefined)	inactive	–
CCCCCCCCCCCCCCCC(=O)OCC	inactive	–
C=CCCCCCCCCC(=O)OCCCC	inactive	–
C=C(C)CCO	inactive	–
CCCc1ccc(OC)cc1	inactive	–
C=C(C)[C@H]1CC=C(C)CC1	inactive	–
CCCCC(CC)COC(=O)c1ccccc1O (centres undefined)	–	50 µM (active)
CC[C@H]1OC(=O)[C@H](C)[C@@H](O[C@H]2C[C@@](C)(OC)[C@@H](O)[C@H](C)O2)[C@H](C)[C@@H](O[C@@H]2O[C@H](C)C[C@H](N(C)C)[C@H]2O)[C@](C)(O)C[C@@H](C)C(=NOCOCCOC)[C@H](C)[C@@H](O)[C@]1(C)O	inactive	–
